This note sets out measurements from PubChem BioAssay (NCI).

Holding throughout (experiment): NCI-60 one-dose screen, 48 h (100 = growth as untreated, 0 = no growth, -100 = all killed)
Holding throughout (details): 10 µM

Test [1] deals with K-562 leukemia.
In test [2] the test system is MDA-MB-231 breast.
Test [3] has as its system SF-268 CNS.
In test [4] the test system is SF-295 CNS.
Test [5] relates to SF-539 CNS.
Test [6] deals with UACC-257 melanoma.
Test [7] concerns M14 melanoma.
Test [8] concerns HCT-15 colon.
Test [9] deals with HT29 colon.
The test system of test [10] is SNB-75 CNS.
Test [11] has as its system SNB-19 CNS.
Test [12] concerns U251 CNS.
The subject of test [13] is PC-3 prostate.
The test system of test [14] is SK-MEL-5 melanoma.
Test [15] relates to UACC-62 melanoma.
The test system of test [16] is LOX IMVI melanoma.
The subject of test [17] is SK-MEL-28 melanoma.
For test [18], the system named is DU-145 prostate.
The subject of test [19] is RXF 393 renal.
The subject of test [20] is MALME-3M melanoma.

Each structure is given as a SMILES string. The panel holds about 83,000 compounds, 20% with a hit somewhere; the sample as a whole holds those more often.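 96-well plates, one dose, 48 hours. Percent growth reported; active if below 10.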 A number with no mark means an inactive call. Active and inactive are the calls of the source.

Consider `COc1ccc(Cl)cc1Nc1nc(C(F)(F)F)ccc1C(=O)N/N=C/c1ccc(Cl)cc1`, for which the growth is 28.6% in test [1]; 30.5% in test [2]; 37.2% in [3]; 18.5% in test [4]; 34% in test [5]; 43.3% in [6]. Also, the growth in [7] was 57.3%; in test [8], 25.4%; in [9], 25.2%; in test [10], 33.8%; in test [11], 60.2%; in [12] it was 29.9%. In addition, the growth is 34.6% in test [13]; 24.3% in [14]; 24.1% in [15]; 26.7% in [16]; 51.2% in test [17].

Consider `COc1ccc2c(c1)CC=C1[C@@H]2CC[C@]2(C)C(=O)/C(=N/O)C[C@@H]12`, for which the growth in test [18] is 96.6%; in test [2] it was 86.9%; in [19] it was 64%; in test [3], 76.4%; in [4] it was 74.9%; in test [5], 98.7%. In addition, the growth in test [6] is 118%; in [7], 94.3%; in test [8], 75.8%; in test [9], 67.8%; in [10] it was 58%; in [11], 93.4%. Further, the growth was 96.4% in test [12]; 89.7% in test [14]; 97.7% in test [15]; 70.3% in test [16]; 112% in [17].

With `CN(C)c1ncnc2c1nnn2C1OC(CO)C(O)C1O` (configuration not stated), the growth was 15.9% in test [18]; -10.4% (active) in test [20]; 36.5% in test [2]; -2.59% (active) in test [19]; 24.9% in test [3]; 6.4% (active) in [4]. Also, the growth is -2.72% (active) in test [5]; 11.8% in [6]; -13.2% (active) in [7]; 7.45% (active) in test [8]; 0.427% (active) in test [9]; 28.3% in test [10]. In addition, the growth in [11] was 33.9%; in test [13], 21.7%; in test [14], -12.6% (active); in test [15], -32.9% (active); in [16], 9.03% (active); in test [17], 12.6%.

`CCN(CC)CCN1c2nc3ccccc3cc2Sc2cc3ccccc3nc21`: the growth in test [1] is -69.1% (active); in test [2], -0.0354% (active); in test [3], 12.2%; in [4] it was -49.2% (active); in [5], -100% (active); in [6], 8.34% (active). In addition, the growth in [7] is -65% (active); in test [8] it was 3.28% (active); in [9] it was -92.3% (active); in test [10], -7.91% (active); in test [11], 36.4%; in test [12], 5.23% (active). Further, the growth in test [13] was -13.8% (active); in [14] it was -68.1% (active); in test [15], -0.283% (active); in test [16], -100% (active); in [17], -50.4% (active).

In the case of `CC(=O)COc1ccc(Cl)cc1Cl`, the growth is 106% in [18]; 105% in test [2]; 107% in test [19]; 109% in test [3]; 103% in test [4]; 114% in [5]. Besides, the growth in test [6] was 112%; in test [7], 110%; in test [8] it was 107%; in test [9], 105%; in [11], 118%; in [12], 97.9%. The growth is 102% in [13]; 99.8% in [14]; 96.7% in [15]; 94.9% in [16]; 113% in test [17].

`CC(=O)[C@@]12O[C@](C)(c3ccccc3)O[C@@H]1CC1C3CCC4=CC(=O)CC[C@]4(C)C3CC[C@@]12C` (some centres not stated): the growth in test [18] was 97.1%; in [20] it was 85.2%; in test [2], 94.4%; in test [19], 88.9%; in test [3], 77.4%; in [4], 44.4%. For the same molecule, the growth is 91.6% in [5]; 73.2% in test [6]; 87% in test [7]; 71% in test [8]; 69.6% in test [9]; 79.5% in test [10]. The growth in test [11] was 85.3%; in [13], 31.1%; in test [14] it was 55.1%; in [15] it was 63%; in test [16], 72.3%; in test [17], 99%.

As for `Cc1cc(Cl)ccc1Nc1nc(C(F)(F)F)ccc1C(=O)N/N=C/c1c(Cl)cccc1Cl`, the growth is 7.36% (active) in [1]; -17.2% (active) in test [2]; 12.8% in test [3]; -37.7% (active) in test [4]; 5.69% (active) in test [5]; 13.1% in test [6]. Also, the growth in test [7] is 7.93% (active); in [8] it was 9.11% (active); in [9], 3.29% (active); in [10], -16.4% (active); in test [11], 13.5%; in [12], -1.74% (active). Further, the growth is -13.7% (active) in test [13]; -85.4% (active) in test [14]; -12.9% (active) in test [15]; 10% in test [16]; 24.7% in test [17].

Consider `Nc1cc(-c2ccc(Cl)cc2)nn1-c1nc2ccccc2nc1Cc1ccccc1`, for which the growth in test [20] is 101%; in test [2], 75.1%; in test [19], 78.7%; in test [5] it was 99.5%; in test [6], 101%; in test [7], 89.6%. Also, the growth was 74.4% in test [8]; 69.7% in test [9]; 84.4% in test [10]; 89.9% in test [11]; 90.8% in test [12]; 86.7% in test [14]. For the same molecule, the results for the growth in test [15], in [16] and in [17] were 87.8%, 93.3% and 92.9%, respectively.

Consider `Cc1cn(-c2cc(F)cc(NC(=O)c3ccc(C)c(Nc4nccc(-c5cccnc5)n4)c3)c2)cn1`, for which the growth in test [18] is 65.4%; in test [2] it was 6.14% (active); in test [19] it was -1.37% (active); in test [3], 67.3%; in test [5] it was -39.8% (active); in test [6], 23.1%. The growth in test [7] was 60.2%; in test [8] it was 74.9%; in [9], 2.89% (active); in test [10] it was -20.8% (active); in test [11], 6.01% (active); in test [13], 68.6%. Moreover, the growth in [14] is 87.8%; in [15] it was 40.9%; in test [16] it was 17%; in [17], 28.2%.
